KAT2A inh = qHTS Assay for Inhibitors of GCN5L2; Potency, µM (top dose mostly 58.9 µM), inactives show at the top dose activity change, negative = inhibition, hits mostly inhibitors; 390,000 compounds, 0.21% hits; Histone acetyltransferase KAT2A (Homo sapiens), Q92830; GCN5L2 HAT assay, ThioGlo1 CoA-SH fluorescence; AID 504327, 2011
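GCN5L2 (20nM final) in 50mM HEPES, 0.1mM EDTA pH 7.5, 0.01% Tween-20 was preincubated 15 min at room temperature with compound, then given ThioGlo1 (50uM), H3(1-25) peptide (75uM) and acetyl-CoA (70uM); CoA-thiol fluorescence (Ex340/Em540) was read at 0 and 20 min.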
GLS inh = qHTS for Inhibitors of Glutaminase (GLS) | Glutaminase kidney isoform, mitochondrial (Homo sapiens), O94925 | Potency, µM (top dose mostly 45.5 µM), inactives show top-dose activity change, negative = inhibition, hits mostly inhibitors | AID 624170, 2012 | GLS enzymatic activity, qHTS titration | 410,000 compounds, 0.21% hits
Target sequence (O94925 whole entry, looked up, canonical isoform): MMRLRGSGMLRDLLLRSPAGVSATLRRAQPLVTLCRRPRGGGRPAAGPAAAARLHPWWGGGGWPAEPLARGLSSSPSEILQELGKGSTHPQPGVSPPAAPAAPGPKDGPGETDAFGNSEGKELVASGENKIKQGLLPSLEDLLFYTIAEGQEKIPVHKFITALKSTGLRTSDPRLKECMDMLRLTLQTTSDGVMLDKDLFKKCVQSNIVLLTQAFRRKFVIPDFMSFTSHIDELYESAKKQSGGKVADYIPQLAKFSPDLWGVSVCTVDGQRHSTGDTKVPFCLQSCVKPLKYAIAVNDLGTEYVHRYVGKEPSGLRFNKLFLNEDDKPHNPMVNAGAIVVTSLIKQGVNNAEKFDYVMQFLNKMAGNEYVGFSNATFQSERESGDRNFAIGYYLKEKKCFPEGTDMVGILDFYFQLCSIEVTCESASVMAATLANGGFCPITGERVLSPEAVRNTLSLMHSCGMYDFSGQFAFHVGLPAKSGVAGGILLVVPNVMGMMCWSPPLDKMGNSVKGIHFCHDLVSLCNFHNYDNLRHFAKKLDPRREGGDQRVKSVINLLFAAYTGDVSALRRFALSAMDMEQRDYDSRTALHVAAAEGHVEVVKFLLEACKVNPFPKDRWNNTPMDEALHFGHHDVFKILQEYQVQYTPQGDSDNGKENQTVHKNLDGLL
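Glutamate formation by hKGA was monitored fluorometrically using coupled glutamate oxidase, HRP and Amplex Red. Substrate was added as 1 mM L-glutamine solution; incubation was 30 min at RT after an initial read.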
VDR inhibitor = Inhibitors of the vitamin D receptor (VDR): qHTS. 400,000 compounds, 0.93% hits. VDR-SRC2-3 peptide fluorescence polarization, 2 h. Potency, µM, for the others: max response, negative = inhibition, most hits filed as inhibitors
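Reagent solutions, kept cold and dark, are dispensed first; compounds are then pinned in at 23 nl, plates briefly spun, and incubated 2 h at ambient temperature. Inhibition of VDR–SRC2-3 peptide binding is read by fluorescence polarization.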
TrxR1 substrate = qHTS Assay for Substrates of Mammalian Selenoprotein Thioredoxin Reductase 1 (TrxR1): qHTS. 390,000 compounds, 0.01% hits. Potency, µM (series often up to 114 µM), without a hit: top-dose activity change, negative = substrate turnover. Thioredoxin reductase 1, cytoplasmic (Rattus norvegicus), O89049. AID 588456, 2011. purified TrxR1 substrate turnover, NADPH consumption readout; also: nearly all actives have a fitted effect of over 50% in size
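Rat TrxR1, dispensed at 90 nM, was prereduced with 400 uM NADPH (final) for 5 min at ~22 deg C, then incubated with compound 15 min before 400 uM selenite. A first-read NADPH fluorescence drop versus no-compound background flagged substrates.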
Sfp PPTase inh = qHTS Assay for Inhibitors of Bacillus subtilis Sfp phosphopantetheinyl transferase (PPTase); AID 1490, 2009; 310,000 compounds, 3.5% hits; Potency, µM, without a hit: largest response in the series, negative = inhibition, most hits filed as inhibitors; Biochemical Sfp PPTase activity, qHTS;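 also: the enzyme is Sfp with the accession as filed and its product quenches rhodamine fluorescence; 0% = enzyme reaction without inhibitor and -100% = no enzyme wells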
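Fluorescence-quenching assay: 15 nM Sfp-PPTase preincubated 15 min at room temperature with compound, then 5 uM rhodamine-CoA and 12.5 uM BHQ-2-labelled YbbR peptide added. Fluorescence (ex 525/em 598 nm) read at start and after 30 min; difference gives rate.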
TrxR1 inh = qHTS Assay for Inhibitors of Mammalian Selenoprotein Thioredoxin Reductase 1 (TrxR1): qHTS. 390,000 compounds, 1% hits. Thioredoxin reductase 1, cytoplasmic (Rattus norvegicus), O89049. Potency, µM (top dose mostly 114 µM), inactives show top-dose activity change, negative = inhibition, most hits filed as inhibitors. recombinant rTrxR1, NADPH fluorescence consumption, selenite substrate; also: nearly all actives have a fitted effect of over 65% in size
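Rat TrxR1 (90 nM in the dispensed reagent) was pre-reduced with 400 uM NADPH for 5 min at room temperature, then incubated with compound for 15 min. After 400 uM selenite was added, NADPH fluorescence (Ex 340/Em 450 nm) was followed for 8 min.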
The depositor's hits bear a star; ? = inconclusive; nt = no result shown; ! = not confirmed by another sample; [ ] = remark or other dose. A selection: hits, their analogues and other compounds. The true share with any hit is near 3.8%. Calls follow the shape of the dose curve; as a rule, active = well fitted curve in the direction sought with a large enough effect; inconclusive = small, poorly fitted or top-dose-only effect, or another doubt; inactive = no such curve, though single readings can be large; an effect the other way counts as inactive or inconclusive. Unless noted, % is scaled to controls: 0 for no effect and ±100 for the full control effect; potency is read from the fitted curve at half-maximal effect.

SMILES	KAT2A inh	GLS inh	VDR inhibitor	TrxR1 substrate	Sfp PPTase inh	TrxR1 inh
COc1ccc2cc3cc(C(=O)NCCC(C)C)oc3nc2c1	-1.3%	-1.1%	-5.8%	59.8%[57.1 µM]	10.4%	22.5%[57.1 µM]
O=C(NCCc1ccco1)C(=O)NCC1OCCCN1S(=O)(=O)c1ccc(Cl)cc1 (stereo not drawn)	2.3%	-8.1%	-1.0%	-3.3%	8.6%	-1.6%
CC(=O)N[C@@H](CSC/C=C(\C)CC/C=C(\C)CCC=C(C)C)C(=O)O	?	nt	50.1µM*!	nt	?	nt
Cc1ccc(-n2ncc(C(=O)NCc3ccc4c(c3)OCO4)c2C2CCN(C(=O)OC(C)(C)C)CC2)cc1C	-3.1%	-12.7%	4.4%	4.6%	nt	16.8%
COc1ccc(CNc2ncnc3ccc(-c4ccoc4)cc23)c(OC)c1	-19.5%	nt	39.8µM*	nt	-1.7%	nt
CN(C)c1ccc(NC(=O)CN2CCC(N3CCCCC3)CC2)cc1	2.5%	60.4%	16.6%	3.9%	89.1µM*	16.3%
N#CC(C#N)=C1C=CC=CN1/C(=C\c1ccccc1)C(=O)c1cccs1	-6.7%	0.2%	?	9.3%	2.24µM*	0.447µM*
O=C(O)c1ccc2nc(-c3ccccc3)sc2c1	-1.3%	14.5%	-18.2%	-1.5%	24.4%	-10.7%
O=C(O)c1cc(NS(=O)(=O)c2ccc(N3CCOCC3)c([N+](=O)[O-])c2)cc(C(=O)O)c1	30.5%	7.0%	-7.6%	-15.9%	20.3%	-18.6%
CCOc1ccc(-c2csc(NNC3=NCCCCC3)n2)cc1	-6.0%	0.2%	?	5.9%[57.1 µM]	10µM*	26.7%[57.1 µM]
S=C(NCCN1CCOCC1)N/N=C/c1cccs1	-16.3%	21.3%	-5.6%	-8.5%	-1.5%	1.0%
CCOc1ccc(C(C)(N)C(=O)O)cc1 (stereo not drawn)	-5.9%	8.3%	-1.1%	-1.4%	-8.4%	9.9%
C(=C\c1ccc2ccccc2n1)/c1ccc2ccccc2n1	nt	nt	nt	62.6%	nt	26.7%
CCC1=C/C(=C/N(C)c2ccccc2)C(=O)S1	-12.4%	20.7%	?	-3.3%	50.1µM*	-14.3%
Nc1sc2c(c1C(=O)NC1CCS(=O)(=O)C1)CCC2 (stereo not drawn)	0.4%	1.4%	-6.7%	8.7%[57.1 µM]	17.8µM*	25.1µM*
Brc1ccc2oc(-c3ccn[nH]3)cc2c1	-4.3%	-3.1%	-4.6%	7.7%[57.1 µM]	22.3%	19.5%[11.4 µM]
COc1cc(NC(=O)CSc2nnc3ccccn23)cc(OC)c1	0.1%	-3.5%	-13.4%	8.3%	nt	19.1%
NS(=O)(=O)c1ccc(CCNC(=O)c2ccc[nH]c2=S)cc1	24.7%	?	-17.2%	13.3%[57.1 µM]	56.2µM*	11.5%[57.1 µM]
COc1cc2c(cc1OC)-c1cc(=Nc3c(C)cc(C)cc3C)n(C)c(=O)n1CC2	?	-2.0%	-13.4%	-4.5%[57.1 µM]	70.8µM*!	-3.3%[57.1 µM]
C[C@H]1CN([C@@H](C)CO)C(=O)CCCn2nncc2CO[C@@H]1CN(C)S(=O)(=O)c1ccc2ccccc2c1	nt	-11.7%	nt	nt	nt	nt
Cc1ccc(S(=O)(=O)NN2C(=O)/C(=C/c3cccs3)SC2=S)cc1	-26.1%	2.5%	-15.4%	-6.4%	79.4µM*	-2.4%
O=C1CSC(c2ccc(Cl)cc2)N1C1CCCCC1 (stereo not drawn)	nt	6.3%	23.7%	3.5%[57.1 µM]	8.7%	0.8%[57.1 µM]
CCCCN(CC)S(=O)(=O)c1ccc(C(=O)N(CCCN(C)C)c2nc3cc(C)cc(C)c3s2)cc1	-6.3%	-9.3%	1.4%	-1.5%[57.1 µM]	50.1µM*	9.3%[57.1 µM]
Cc1ccc(S(=O)(=O)c2nc(C)oc2N2CCOCC2)cc1	-1.8%	0.0%	-17.2%	14.4%	10.6%	?
O=c1c(-c2ccc(F)cc2)nc2cnc(Oc3cccc(Cl)c3)nc2n1C1CC1	-9.6%	nt	6.5%	nt	30.9%	nt
SMILES	KAT2A inh	GLS inh	VDR inhibitor	TrxR1 substrate	Sfp PPTase inh	TrxR1 inh
COc1ccc(Nc2cc(C(=O)NCCCN3CCOCC3)c3ccccc3n2)cc1	-22.5%	0.4%	1.3%	-5.9%	5.2%	-1.3%
CC1=CC(=Nc2c(C)n(C)n(-c3ccccc3)c2=O)C=C(C)C1=O	2.8%	-12.7%	-3.2%	-13.2%	79.4µM*	?
Cc1nc(N)sc1-c1csc(Nc2ccc(Cl)cn2)n1	-2.8%	7.7%	-23.2%	0.3%	20µM*	-2.5%
O=C(O)CCCCCNc1ccc2nsnc2c1[N+](=O)[O-]	2.6%	-0.9%	9.9%	-20.6%	89.1µM*	-34.7%
COc1ccccc1CN1CCc2c([nH]c3ccccc23)C1	1.1%	5.9%	-25.2%	7.5%	-8.8%	21.1%
CC(C)=CCC/C(C)=C/CC/C(C)=C/CC/C(C)=C/C(=O)O	?	nt	?	nt	4.4%	nt
CC(=O)c1cccc(OCC(O)CNCC2CCCCC2)c1 (stereo not drawn)	16.4%	0.8%	8.8%	10.2%[57.1 µM]	3.5%	-4.1%[57.1 µM]
O=C(CCc1ccccc1)Nc1nc2c(F)cc(F)cc2s1	1.0%	0.4%	-12.5%	-0.7%	35.5µM*	-5.6%
O=C(COC(=O)C1(c2cccc(F)c2)CCCC1)NCc1cccs1	-9.8%	0.1%	-12.2%	-3.9%	8.4%	27.9%

Compound activity deposited in PubChem BioAssay by National Center for Advancing Translational Sciences (NCATS).
